Screening results from PubChem.
RORg inh = qHTS for inhibitors of ROR gamma transcriptional activity | Nuclear receptor ROR-gamma (Mus musculus), P51450 | Drosophila S2 Gal4-RORgamma UAS-luciferase reporter, 20 h | Potency, µM (top dose mostly 53.6 µM), usual class: inhibitors | 5.4% of 310,000 active; further: nearly all actives have a fitted effect of over 60% in size
Target sequence (P51450 whole entry, looked up, the tested form may be a part): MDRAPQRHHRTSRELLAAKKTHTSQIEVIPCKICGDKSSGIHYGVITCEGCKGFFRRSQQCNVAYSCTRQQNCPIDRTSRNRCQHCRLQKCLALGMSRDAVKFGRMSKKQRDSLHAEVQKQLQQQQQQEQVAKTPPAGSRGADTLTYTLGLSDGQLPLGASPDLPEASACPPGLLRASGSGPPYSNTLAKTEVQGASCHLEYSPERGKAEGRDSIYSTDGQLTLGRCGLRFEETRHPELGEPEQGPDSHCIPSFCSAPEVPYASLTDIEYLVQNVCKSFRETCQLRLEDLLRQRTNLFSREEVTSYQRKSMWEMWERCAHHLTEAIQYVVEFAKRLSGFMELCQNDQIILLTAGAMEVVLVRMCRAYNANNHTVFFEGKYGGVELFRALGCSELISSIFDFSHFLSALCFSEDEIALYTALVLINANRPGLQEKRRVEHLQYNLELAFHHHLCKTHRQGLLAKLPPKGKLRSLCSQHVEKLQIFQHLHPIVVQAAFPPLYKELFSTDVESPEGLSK
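In this cell-based reporter format, copper sulfate (700 uM final) drives Gal4–ROR gamma fusion expression from a metallothionein promoter in Drosophila Schneider cells; compounds preincubated 1 hr, reporter read after 20 hr at ambient temperature.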
IL1B secr inh = qHTS for Inhibitors of Inflammasome Signaling: IL-1-beta AlphaLISA Primary Screen. THP-1 LPS/ATP IL-1B secretion, AlphaLISA, 16 h; stronger effect = lower value. AID 743279, 2014. activity change, % at 57.5 µM. 4.7% of 360,000 active; in the data active means activity change below about -50%; inconclusive means mostly about -30% to -49%
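Secreted IL-1B measured by AlphaLISA bead assay after 16 h compound exposure of THP-1 cells; compounds (final up to 57.5 uM) added 1 h before LPS (250 ng/mL) and ATP (1.25 mM) stimulation; lower signal means less secretion.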
DT40 TDP1 CPT = qHTS for Inhibitors of human tyrosyl-DNA phosphodiesterase 1 (TDP1): qHTS in cells in presence of CPT; 12% of 420,000 active; chicken DT40 Tdp1-/-;hTDP1 cells + 20 nM CPT, ATP luminescence, 48 h; Potency, µM (top dose mostly 46.2 µM), most hits filed as inhibitors; further: nearly all actives have a fitted effect of over 55% in size
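Cell growth measured by CellTiter-Glo luminescence after a minimum 48 h, 37 C compound exposure with 20 nM CPT in Tdp1-knockout DT40 cells stably expressing hTDP1, seeded 400/well; qHTS titration format.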
Gal4-VP16 FLuc = VP16 counterscreen qHTS for inhibitors of ROR gamma transcriptional activity. Drosophila S2 Gal4-VP16 UAS-luciferase, luminescence, 20 h. Potency, µM (series often up to 53.6 µM), usual class: inhibitors. 3.5% of 310,000 active;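 further: Gal4-VP16 expression switched on by copper sulfate through the metallothionein promoter; nearly all actives have a fitted effect of over 50% in size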
LDHA inh = qHTS assay for inhibitors of human lactate dehydrogenase | 0.15% of 480,000 active | purified LDHA, NADH/diaphorase-resazurin fluorescence; stronger effect = lower value | L-lactate dehydrogenase A chain (Homo sapiens), P00338 | AID 1347041, 2019 | activity change, % (values are at about 110 or 230 µM); in the data active means activity change below about -30%; inconclusive means mostly about -25% to -30%
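Human LDH5 at 2 nM final in Tris HCl pH 7.4 with 0.06 mM NADH and 0.2 mM pyruvate, reacted 5 minutes at room temperature. Remaining NADH coupled via diaphorase/resazurin; resorufin fluorescence read at 0 and 20 minutes, normalized to enzyme-free and DMSO wells.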
TDP1 cell noCPT = qHTS for Inhibitors of human tyrosyl-DNA phosphodiesterase 1 (TDP1): qHTS in cells in absence of CPT | DT40 Tdp1-/- hTDP1 cells, no CPT, ATP luminescence, 48 h | Potency, µM (titrated, usually from 46.2 µM), hits mostly inhibitors | 15% of 420,000 active | AID 686978, 2013; further: nearly all actives have a fitted effect of over 55% in size
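DT40 Tdp1-/-;hTDP1 cells, no CPT (DMSO vehicle only), 400 cells/well; compounds pin-transferred; ≥48 hr, 37 °C; CellTiter-Glo 30 min RT dark, luminescence read.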
Numbers stand for hits; [ ] = remark or other dose. The list is not random: actives were taken first. Their share in the collection is about 18%. Unless noted, the call rests on the fitted dose curve; in most records, active means well fitted curve in the direction sought with a large enough effect; inconclusive means small, poorly fitted or top-dose-only effect, or another doubt; inactive means no such curve, though single readings can be large; an effect the other way counts as inactive or inconclusive.

How did CCOC(=O)C1=CN(c2ccc(OCC)cc2)C=C(C(=O)OCC)C1c1ccc2c(c1)OCO2 do in these assays?
LDHA inh: inactive

How did COc1cccc(C(=O)/C=C/Nc2ccc(S(=O)(=O)Nc3nc(C)cc(C)n3)cc2)c1 do in these assays?
RORg inh: inconclusive; IL1B secr inh: inactive; DT40 TDP1 CPT: inactive; Gal4-VP16 FLuc: inactive; LDHA inh: inactive; TDP1 cell noCPT: inactive

What do the screens show for `O=C1/C(=C/c2ccc(-c3ccc(F)cc3)o2)Cc2ccccc21`?
LDHA inh: inactive

Results for Cn1c(C2CCCN2C(=O)OC(C)(C)C)n[nH]c1=S (stereo unspecified) ?
RORg inh: inactive; IL1B secr inh: inactive; DT40 TDP1 CPT: inactive; Gal4-VP16 FLuc: inactive; LDHA inh: inactive; TDP1 cell noCPT: inactive

How did CC1(C)CC(Cc2ccc(C(=O)c3ccccc3)cc2)N(C(=O)OC(C)(C)C)N1 (stereo unspecified) do in these assays?
IL1B secr inh: inactive; DT40 TDP1 CPT: 6.51µM; LDHA inh: inactive; TDP1 cell noCPT: 4.11µM

How did Cc1cc(C)nc(N/C(=N\S(=O)(=O)Cc2ccccc2)Nc2ccc(F)c(Cl)c2)n1 do in these assays?
RORg inh: inactive; IL1B secr inh: inactive; DT40 TDP1 CPT: 18µM; Gal4-VP16 FLuc: inconclusive; LDHA inh: inactive; TDP1 cell noCPT: 26µM

What do the screens show for `COC(=O)CCNC(=O)c1ccc(COC(C)=O)cc1`?
LDHA inh: inactive

How did Cc1ccc(CN(Cc2ccco2)C(=O)c2ccc(Cl)cc2Cl)cc1 do in these assays?
DT40 TDP1 CPT: inconclusive; LDHA inh: inactive; TDP1 cell noCPT: inconclusive

Results for COc1ccccc1-c1nc(S(=O)(=O)c2ccccc2)c(N2CCC(C)CC2)o1 ?
DT40 TDP1 CPT: 23.1µM; LDHA inh: inactive; TDP1 cell noCPT: 3.66µM

What do the screens show for `CCCNC(=O)c1cccc(NC(=O)CCc2ccccc2)c1`?
LDHA inh: inactive

Results for COc1ccccc1N(CC(=O)Nc1ccc(Br)cc1F)S(=O)(=O)c1cccs1 ?
IL1B secr inh: -54.5; DT40 TDP1 CPT: inconclusive; LDHA inh: inactive; TDP1 cell noCPT: inconclusive

Results for CC(C)(C)OC(=O)N1CCC(c2c(C(=O)N3CCN(C4CCCCC4)CC3)cnn2-c2cccc(Cl)c2)CC1 ?
DT40 TDP1 CPT: 16µM; LDHA inh: inactive; TDP1 cell noCPT: 23µM

Results for CCCN(CC(=O)NC(=O)NC1CCCC1)Cc1ccc(C#N)cc1 ?
LDHA inh: inactive

How did COc1cc(/C=N/OCC(=O)Nc2cc(C)cc(C)c2)ccc1OCc1ccc(Cl)cc1 do in these assays?
RORg inh: inactive; IL1B secr inh: inactive; DT40 TDP1 CPT: inconclusive; Gal4-VP16 FLuc: inactive; LDHA inh: inactive; TDP1 cell noCPT: 13µM

Results for COc1ccc(C(=O)C[C@@H]2OC3CCCCC3N2S(=O)(=O)c2ccc(C)cc2)cc1OC (stereo partly specified) ?
IL1B secr inh: inactive; DT40 TDP1 CPT: 16.4µM; LDHA inh: inactive; TDP1 cell noCPT: 16.4µM

What do the screens show for `Cc1cccc(/C(N)=N/OC(=O)c2ccoc2C)c1`?
RORg inh: inconclusive; IL1B secr inh: inactive; DT40 TDP1 CPT: 0.65µM; Gal4-VP16 FLuc: inconclusive; LDHA inh: inactive; TDP1 cell noCPT: inconclusive

How did COCCNC(=O)C(c1ccc(C)o1)N(Cc1ccco1)C(=O)c1snc(C(N)=O)c1N (stereo unspecified) do in these assays?
RORg inh: inactive; IL1B secr inh: inactive; DT40 TDP1 CPT: inactive; Gal4-VP16 FLuc: inactive; LDHA inh: inactive; TDP1 cell noCPT: inactive

How did Cc1cc(C(F)(F)F)nn1Cc1n[nH]c(=S)n1-c1cccc(Cl)c1 do in these assays?
RORg inh: 11.2µM; IL1B secr inh: inactive; DT40 TDP1 CPT: inactive; Gal4-VP16 FLuc: inconclusive; LDHA inh: inactive; TDP1 cell noCPT: inactive

How did CN(C)S(=O)(=O)c1ccc(C(=O)N2CCN=C2SCc2cccnc2)cc1 do in these assays?
RORg inh: inactive; IL1B secr inh: inactive; DT40 TDP1 CPT: inactive; Gal4-VP16 FLuc: inactive; LDHA inh: inactive; TDP1 cell noCPT: inactive

How did O=C(CCSc1nc(-c2ccc3c(c2)OCO3)cc(C(F)(F)F)n1)N1CCCC1 do in these assays?
LDHA inh: inactive
